{"source": "PubChem BioAssay (NCATS)", "note": "Results filed as inconclusive are left out. A call without a number means that no potency is given here. Calls of active or inactive are those of the source. Calls come from the whole dose curve; tested in HEK293 reporter line. Potency is the fitted concentration of half-maximal effect.", "data": [{"test": "qHTS for Inhibitors of the Functional Ribonucleoprotein Complex (vRNP) of Lassa (LASV) Arenavirus: LASV Primary Screen - GLuc reporter signal (AID 1347082); note: nearly all actives have a fitted effect of over 60% in size", "conditions": "LASV minigenome vRNP, Gaussia luciferase reporter; series mostly up to 57.5 µM", "values": [{"compound": "COc1c2ccoc2c(OC[C@@H](O)C(C)(C)O)c2oc(=O)ccc12", "Potency": "inactive"}, {"compound": "NC(=O)Nc1ccc(Cl)c(Cl)c1", "Potency": "inactive"}, {"compound": "Cn1c(=O)c2nncnc2n(C)c1=O", "Potency": "inactive"}, {"compound": "Cc1nc(C)c(C)nc1C", "Potency": "inactive"}, {"compound": "CC(=O)OCC=C(C)C", "Potency": "inactive"}, {"compound": "C/C=C(\\C)C(=O)O[C@@H]([C@H](O)c1cc2ccc(=O)oc2cc1OC)C(C)(C)O", "Potency": "inactive"}, {"compound": "C=C(CC[C@@H](O)C(C)(C)O)[C@H]1CC[C@]2(C)[C@@H]1CCC1[C@@]3(C)CC[C@H](O)C(C)(C)C3CC[C@]12C", "note": "(stereo not given in full)", "Potency": "inactive"}, {"compound": "C=C(C)[C@@H]1CCC2(C(=O)O)CC[C@]3(C)[C@H](CC[C@@H]4[C@@]5(C)CCC(=O)C(C)(C)[C@@H]5CC[C@]43C)[C@@H]12", "note": "(stereo not given in full)", "Potency": "inactive"}, {"compound": "C[C@]12O[C@H](C[C@@]1(O)C(=O)O)n1c3ccccc3c3c4c(c5c6ccccc6n2c5c31)CNC4=O", "activity change, negative = inhibition": "-19.8% [at 5.82 µM] (inactive)"}, {"compound": "CCNC(=O)CCCC=CC[C@@H]1[C@H](C=CC(O)CCc2ccccc2)[C@@H](O)C[C@@H]1O", "note": "(stereo not given in full)", "Potency": "inactive"}, {"compound": "C=C[C@]1(C)Cc2occ(C)c2C[C@H]1C(=C)C(=O)O", "Potency": "inactive"}, {"compound": "C=C(C)c1cc2c(ccc3ccc(=O)oc32)o1", "Potency": "inactive"}, {"compound": "CC12C=CC(=O)C=C1CCC1C2CCC2(C)C(C(=O)CO)CCC12", "note": "(stereo not given)", "Potency": "inactive"}, {"compound": "COC1C(O)C(O)C(O)C(O)C1O", "note": "(stereo not given)", "Potency": "inactive"}, {"compound": "Cc1cnnc2ccccc12", "Potency": "inactive"}, {"compound": "CC/C=C\\CCOC(=O)c1ccccc1", "Potency": "inactive"}, {"compound": "COc1cc2c(cc1OC)-c1cc3ccc4c(c3c[n+]1CC2)OCO4", "Potency": "inactive"}, {"compound": "O=CCCc1ccccc1", "Potency": "inactive"}, {"compound": "CCOC(=O)[C@H](CCc1ccccc1)N[C@@H](C)C(=O)N1CCCC1C(=O)O", "note": "(stereo not given in full)", "Potency": "inactive"}, {"compound": "OCCNC1CCCc2c1[nH]c1ccc(-c3ccccc3)cc21", "note": "(stereo not given)", "Potency": "inactive"}, {"compound": "O=C(CCCCO)CCCCCCCC[C@H]1N[C@H](CO)[C@H](O)[C@@H]1O[C@@H]1O[C@H](CO)[C@@H](O)[C@H](O)[C@H]1O", "Potency": "inactive"}, {"compound": "Nc1nc(Cl)nc2c1ncn2[C@@H]1O[C@H](CO)C(O)[C@H]1O", "note": "(stereo not given in full)", "Potency": "inactive"}, {"compound": "O=c1c(O)c(-c2cc(O)c(O)c(O)c2)oc2cc(O)ccc12", "Potency": "inactive"}, {"compound": "COc1cc(CCc2cc(NC(=O)c3ccc(N4C[C@@H](C)N[C@@H](C)C4)cc3)n[nH]2)cc(OC)c1", "Potency": "inactive"}, {"compound": "COc1cc(C(=O)OC2CC3CCC2(C)C3(C)C)ccc1OC(C)=O", "note": "(stereo not given)", "Potency": "inactive"}, {"compound": "CC1(C)CC[C@]2(C(=O)O)[C@H](O)C[C@]3(C)C(=CCC4[C@@]5(C)C[C@H](O)[C@H](O)[C@@](C)(CO)C5CC[C@]43C)[C@@H]2C1", "note": "(stereo not given in full)", "Potency": "inactive"}, {"compound": "COc1ccc2cc1Oc1ccc(cc1)CC1c3cc(c(OC)cc3CCN1C)Oc1c(OC)c(OC)c(OC)c3c1C(C2)N(C)CC3", "note": "(stereo not given)", "Potency": "inactive"}, {"compound": "CC1CC[C@@]2(OC1)O[C@H]1CC3[C@@H]4C[C@@H](O)[C@@]5(O)C[C@@H](O)[C@H](O)C[C@]5(C)[C@H]4CC[C@]3(C)[C@H]1[C@@H]2C", "note": "(stereo not given in full)", "Potency": "inactive"}, {"compound": "CC(C)=CCCC(C)CC=O", "note": "(stereo not given)", "Potency": "inactive"}, {"compound": "COC(=O)c1ccccc1-n1c(C)nc2ccccc2c1=O", "Potency": "inactive"}, {"compound": "CCCCCCCCCCCCC(=O)CCCCC(=O)O", "Potency": "inactive"}, {"compound": "COc1cc2ccc(=O)oc2c(O)c1O", "Potency": "inactive"}, {"compound": "CN[C@H]1[C@@H](O)[C@@H]2O[C@@H]3O[C@H](C)CC(=O)[C@]3(O)O[C@@H]2[C@@H](NC)[C@H]1O", "Potency": "5.44 µM (active)"}, {"compound": "Cc1[nH]c(C=C2C(=O)Nc3ccc(S(=O)(=O)Cc4c(Cl)cccc4Cl)cc32)c(C)c1C(=O)N1CCC[C@H]1CN1CCCC1", "Potency": "inactive"}, {"compound": "C=O", "Potency": "inactive"}, {"compound": "CC(C)CC(=O)OC(C)(C)[C@@H]1Cc2c(ccc3ccc(=O)oc23)O1", "Potency": "inactive"}, {"compound": "C=C1CCC2C(C)(C)[C@@H](O)CC[C@@]2(C)[C@@H]1COc1ccc2ccc(=O)oc2c1", "note": "(stereo not given in full)", "Potency": "inactive"}, {"compound": "O=C(/C=C/c1ccccc1)OCCc1ccccc1", "Potency": "inactive"}, {"compound": "C[C@H](NCc1ccc2c(c1)nc(NC(=O)c1ccc(-c3cn[nH]c3)s1)n2CCc1ccccc1)C(C)(C)C", "Potency": "10.9 µM (active)"}, {"compound": "CC[C@H](C)/C=C(C)/C=C/C1=CC2=CC(=O)[C@]3(C)OC(=O)[C@@H](C(C)=O)[C@@H]3C2=CO1", "Potency": "inactive"}]}]}
